From PubChem BioAssay
Sampled rows, rich in hits. Any-hit rate of the full collection: about 21%.
NS1 function inh: influenza NS1 inhibition; 0.4% of 270,000 active; Potency, µM (series often up to 46.1 µM), without a hit: at the highest dose activity, positive = more growth; AID 2326; further: potency means the concentration at half of the fitted maximal effect; actives are rising curves; nearly all actives have a fitted effect of over 50% in size
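Read-out: OD600 growth recovery of NS1-expressing budding yeast. Cells grown overnight at 30C in -URA glucose medium, washed, resuspended and diluted 1:100 in 2% galactose assay medium, pH 6.0. Same strain lacking NS1 served as positive control.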
SARS PLpro yeast: blocks SARS-CoV papain-like protease in a yeast assay; AID 485353; S. cerevisiae expressing SARS-CoV PLpro, growth rescue; Potency, µM (series often up to 32.9 µM), inactives show at the top dose activity, positive = growth rescue, actives largely listed as activators; 0.19% of 330,000 active; further: potency means the concentration at half of the fitted maximal effect; 0% is about no effect; nearly all actives have a fitted effect of over 55% in size
Shiga inhibitor: inhibitors of Shiga toxin in Vero cells. Vero cells, Shiga toxin protein synthesis inhibition reporter. inhibition, % at 38.7 µM. 9.2% of 290,000 active. AID 2315; in the data active means inhibition mostly above about 28%, no sharp cut-off; inactive means mostly below about 43%; further: 0% is about no effect
Pf growth 96h: P. falciparum growth inhibition at 96 hour, primary screen for plastid delayed-death inhibitors | P. falciparum luciferase reporter growth, 96 h | Potency, µM (series often up to 28.7 µM), inactives show at the highest dose activity change, negative = inhibition, actives largely listed as inhibitors | 6.9% of 320,000 active; active means well fitted inhibition curve with a large enough effect; inconclusive means small, poorly fitted or top-dose-only effect, or another doubt; inactive means no such curve, though single readings can be large or run the other way; further: potency means the concentration at half of the fitted maximal effect; on the % scale 0 is the no-effect control and ±100 the full control effect
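Readout is luminescence from an integrated firefly luciferase in P. falciparum. Red cells, 2% hematocrit and 0.05% parasitemia final, were cultured with compound through two parasite generations (96 hours) at 37 C, 5% CO2.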
Pf growth 48h: P. falciparum growth inhibition at 48 hours (one generation) | AID 504832 | P. falciparum luciferase growth in erythrocytes, 48 h | 5.9% of 310,000 active | Potency, µM (highest dose often 28.7 µM), without a hit: at the highest dose activity change, negative = inhibition, usual class: inhibitors; active means well fitted inhibition curve with a large enough effect; inconclusive means small, poorly fitted or top-dose-only effect, or another doubt; inactive means no such curve, though single readings can be large or run the other way; further: potency means the concentration at half of the fitted maximal effect; on the % scale 0 is the no-effect control and ±100 the full control effect
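Growth was read as firefly luciferase luminescence after a 48 h, 37 C, 5% CO2 exposure of compounds to reporter-bearing P. falciparum cultures (0.1% parasitemia, 2% hematocrit final) in Albumax-supplemented RPMI 1640.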
Cycloheximide cs: affects cycloheximide protein synthesis inhibition readout, counter-screen. 12% of 300,000 active. cell reporter, cycloheximide protein synthesis inhibition counterscreen. max response, %. AID 2314; in the data active means max response mostly above about 13%, no sharp cut-off; inactive means mostly below about 14%; further: read at 38.3 µM for the half of the compounds with a filed dose; 0% is about no effect
NS1 inh valid: influenza NS1 function inhibition validation. 1,400 tested, under 10 active. AID 492980. influenza NS1 function cell assay, 15-point titration. shares compounds with NS1 function inh. activity change, negative = inhibition, % at 32.9 µM; further: 0% is about no effect
PR8 titer: influenza virus titer reduction, NS1 project. shares compounds with NS1 function inh. 30% of 95 active. virus titer (log TCID50), log10 TCID50 at 5 µM. MDCK infected influenza A/PR/8/34, virus titer TCID50; hits give low values; call rule not given here
Starred values were filed as active, the others as inactive; u = inconclusive; x = no result given; [ ] = another dose, or the depositor's remark. Unless noted, the call rests on the fitted dose curve.

SMILES	NS1 function inh	SARS PLpro yeast	Shiga inhibitor	Pf growth 96h	Pf growth 48h	Cycloheximide cs	NS1 inh valid	others
N#CCc1nn(-c2ccccc2)c2ncnc(N)c12	-2%	-1%	9	26%	-1%	-1	x
CN(C)S(=O)(=O)c1ccc(C(=O)Nc2ccc3nc(N4CCOCC4)sc3c2)cc1	x	0%	x	x	x	x	x
CCOC(=O)CNC1CC(=O)N(c2cccc(Cl)c2)C1=O (stereo not drawn)	3%	-25%	-20	12%	x	-1	x
c1cc2c(cc1Nc1nc(-c3ccc4c(c3)OCO4)cs1)OCCO2	7.1µM*	1%	78*	-6%	-65%	64*	-12
CCCCC(C(=O)N/N=C/c1ccccn1)C(=O)N/N=C/c1ccccn1	0%	0%	-7	-1%	-18%	2	x
Cc1ccccc1Nc1nnc(C)c(=O)n1N	1.8µM*	10%	26	u	0%	-5	2
Cc1cc(SCC(=O)O)nc2ccccc12	-2%	1%	-18	15%	12%	-2	x
NS(=O)(=O)c1cc2c(cc1C(F)(F)F)N[C@H](Cc1ccccc1)NS2(=O)=O	x	x	x	-8%[12.8 µM]	-13%[12.8 µM]	x	x
CCCCn1c(C)cc2cc(O)ccc21	10µM*	-9%	-22	18%	u	7	u
C[C@]12Cc3cn4c(nc3C=C1CCC1C2CC[C@@]2(C)[C@H]1CC[C@@]2(O)C#N)nc1ccccc14 (stereo partly drawn)	40µM*	x	x	x	x	x	u
Cc1cc(C(=O)O)cc(S(=O)(=O)Nc2ccccc2C(=O)NC(C)c2ccccc2)c1C (stereo not drawn)	7.9µM*	4%	2	5%	7%	-5	31
Cc1c(C(=O)N2CCN(c3ccc(F)cc3)CC2)sc2nc(-c3ccccc3)cn12	-9%	1%	2	21%	21%	-2	x
COc1cccc(CN(C(=O)Cc2c[nH]c3ccccc23)C(C(=O)NC2CCCCC2)c2cccs2)c1 (stereo not drawn)	7.1µM*	-4%	12	12µM*	9.3µM*	12	-8
COc1ccc(-c2nc(NC(=O)C3CC(=O)N(c4ccc5c(c4)OCCO5)C3)sc2C)cc1 (stereo not drawn)	11µM*	-2%	41	u	31%	28*	7
COc1ccccc1C(=O)NC(=O)COc1ccc(Cl)cc1Cl	x	-12%	x	24%	-3%	x	x
Cc1oc(C)c2c(=O)ccc3c(c12)OC(N)=C(C#N)C3c1ccc(F)cc1 (stereo not drawn)	8.9µM*	8%	6	-2%[5.75 µM]	13µM*	9	7
CC1(C)C(=O)C2(C(=O)NCc3ccccc3)CCC1C2 (stereo not drawn)	20µM*	1%	-6	x	0%	-2	1
O=S(=O)(Nc1cccc(-c2cn3cccnc3n2)c1)c1ccc(-c2ccccc2)cc1	11µM*	-1%	-8	82%	20%	6	24
CCOc1ccc2c(c1)c(N=NC(=N)N)c(O)n2C	-4%	-2%	-11	51%	21%	-1	x
CC(C)CC(=O)Nc1nnn(C)n1	10µM*	10%	2	u	17%	-1	15
Cc1cc(-c2csc(NC(=O)c3ccc(=O)n(C)n3)n2)c(C)n1CC1CCCO1 (stereo not drawn)	20µM*	-4%	-7	7.4µM*	u	-2	12
C=CCn1c(SCc2ccccc2)nc(O)cc1=O	6.3µM*	-8%	5	-55%	x	4	31
Cc1cc(C)c(-c2cc(NC(=O)COC(=O)c3ccc(CO)cc3)n(-c3ccccc3)n2)cc1C	11µM*	0%	6	u	u	7	-14
O=C(CCCOc1ccc(Cl)cc1)N1CCOCC1	11µM*	-4%	30*	260%	24%	11	-21
CS(=O)(=O)N1CCc2cc(-c3csc(NC(=O)Cc4ccccc4)n3)ccc21	10µM*	10%	28	-5%	-4%	7	4
SMILES	NS1 function inh	SARS PLpro yeast	Shiga inhibitor	Pf growth 96h	Pf growth 48h	Cycloheximide cs	NS1 inh valid	others
COC(=O)c1cc2ccsc2n1Cc1nc(-c2ccc(Cl)cc2)oc1C	5%	10%	-9	u	x	-6	x
O=C(NCCc1ccccc1)C1CCCN1C(=O)Nc1cccc(Cl)c1 (stereo not drawn)	16%	0%	-6	-22%	-3%	-2	x
O=C(Nc1ccc2c(c1)CCC2)c1cc(S(=O)(=O)Nc2ccc(F)cc2)c(Cl)cc1Cl	14µM*	-9%	29	u	-13%	19*	27	PR8 titer=8
Cn1nccc1C(=O)OCC(=O)Nc1ccccc1	-5%	-4%	27	22%	3%	-5	x
CCCc1ccc2oc(C(=O)N(Cc3nccn3C)C(C)C)c(C)c2c1	u	3%	35*	-4%	u	21*	u
CCOc1cc(/C=C/C(=O)c2ccc(C)cc2)ccc1OCC(=O)N(C)C	-12%	2%	19	u	u	-1	x
CCCOc1cccc(C2C(C(=O)c3cccs3)=C(O)C(=O)N2Cc2cccnc2)c1 (stereo not drawn)	13%	0%	17	33%	u	1	x
COc1ccc(S(=O)(=O)N2CCCCCC2)cc1NC(=O)Cc1n[nH]c(=O)c2ccccc12	x	0%	x	u	u	x	x
CCCOc1ccc(-c2cnc(SCC(N)=O)nc2N)cc1	8.9µM*	-1%	22	x	1%	14	11
Cc1ccc2cc(C3C(C#N)=C(N)Oc4c3ccc3cccnc43)c(=O)[nH]c2c1 (stereo not drawn)	2.8µM*	27%	-3	2.6µM*	u	8	8
CNC(=O)NC(=O)COC(=O)/C=C/c1cccc(Br)c1	5%	2%	-13	8%	15%	10	x
CCCCNC(=O)c1onc(CCl)c1C(=O)OC	1.1µM*	-2%	9	u	-3%	-2	-8
COC(=O)c1c(NC(=O)CN2CCCC(C)C2)c2c(C)cccc2n1C (stereo not drawn)	5µM*	11%	-20	x	x	-2	-19
O=C(O)c1cc([N+](=O)[O-])cc2c1nnn2O	x	1%	-9	-9%	9%	8	x
